Assay results: the supplement of paper PMC13172266
Counter-ions that a name gives are not always drawn.

Key:
Assay in all cases: cell proliferation relative to vehicle (% of vehicle); higher = less growth inhibition
Conditions in all cases: 72 h
[1] = system: U2932 TK216-resistant clone 2
Procedure, shortened: (§1)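 A library of 348 targeted inhibitors was screened against the ABC-DLBCL cell line U2932, using parental cells and two clones made resistant to an ETS-targeting agent through repeated exposure over almost a year. The cells were cultured at 37°C and 5% CO2 in medium containing 10% FBS and treated at 500 nM or 50 nM for 72 h, after which MTT was added for 4 h, stopped with 25% SDS, and absorbance was read on a Cytation 3. Proliferation is given as the percentage of proliferating cells relative to the vehicle, DMSO.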

[2] = system: U2932 TK216-resistant clone 3
Procedure, shortened: as §1

U2932 parental = system: U2932 parental
Procedure, shortened: as §1

Row | Structure (SMILES) | cell proliferation ([1]; 50 nM) | cell proliferation ([1]; 500 nM) | cell proliferation ([2]; 50 nM) | cell proliferation ([2]; 500 nM) | cell proliferation (U2932 parental; 50 nM) | cell proliferation (U2932 parental; 500 nM)
1 | CC(C)Oc1ccc(C(=O)N[C@H](CNC(=O)CN(C)C)Cc2ccc(-c3cn4cccc([C@H](C)O)c4n3)cc2)cc1Cl | 45.4 | 15 | 34.3 | 14.4 | 47.6 | 14.6
2 | COc1cc(-c2cc(-c3ccc(N4CCNCC4)cc3)cnc2C)cc(OC)c1OC | 99.7 | 88.1 | 107 | 88.5 | 104 | 96.6
3 | Nc1cc(C(F)(F)F)c(-c2cc(N3CCOCC3)nc(N3CCOCC3)n2)cn1 [BKM120 (NVP-BKM120, Buparlisib)] | 112 | 77.9 | 96.2 | 72.4 | 97.7 | 78.5
4 | O=C(Cc1ccc(-c2ccc(OCCN3CCOCC3)cc2)cn1)NCc1ccccc1 | 14.1 | 8.36 | 20.3 | 8.01 | 13.9 | 9.55
5 | CCn1c(-c2nonc2N)nc2c(C#CC(C)(C)O)ncc(OC[C@H]3CCCNC3)c21 | 91.1 | 54.1 | 97 | 66.9 | 90.5 | 58.6
6 | NC(=O)c1ncn([C@@H]2O[C@H](CO)[C@@H](O)[C@H]2O)c1O [Mizoribine] | 104 | 108 | 100 | 99.7 | 104 | 102
7 | COc1ccccc1OCC(O)CN1CCN(CC(=O)Nc2c(C)cccc2C)CC1 (centres undefined) [Ranolazine] | 97.6 | 91.3 | 95 | 101 | 106 | 99.1
8 | CN1CCN(c2ccc3nc(-c4c(N)c5c(F)cccc5[nH]c4=O)[nH]c3c2)CC1 [Dovitinib (TKI-258, CHIR-258)] | 103 | 83.9 | 95.7 | 83.3 | 95.1 | 96.9
9 | CC(C)CCN1c2nc(Nc3cc(F)c(O)c(F)c3)ncc2N(C)C(=O)C1C (centres undefined) | 114 | 99.9 | 106 | 91.3 | 105 | 97.3
10 | O=C(NCCCNc1nc(Nc2cccc(NC(=O)N3CCCC3)c2)ncc1I)c1cccs1 | 98.5 | 98.8 | 99.5 | 95.7 | 97.2 | 92.1
11 | CCCc1ccc(OCC(=O)N(Cc2nc(-c3cccnc3)no2)C(C)C)cc1 | 107 | 102 | 103 | 101 | 85.2 | 97.7
12 | CC/C(=C(\c1ccccc1)c1ccc(OCCN(C)C)cc1)c1ccccc1 [Tamoxifen Citrate] | 98.9 | 89.7 | 89 | 86.3 | 82.1 | 79.1
13 | C/C(=C\C(=O)Nc1ccccc1C(=O)O)c1ccc2ccccc2c1 | 82.5 | 98.2 | 109 | 100 | 97.4 | 102
14 | O=C(/C=C/c1ccc2ccccc2n1)c1ccncc1 | 99.7 | 83.1 | 102 | 88.3 | 98.2 | 89.1
15 | Cc1cc(CS(=O)(=O)c2ccccc2)cc(OCc2ccc(CN3CCC[C@@H]3CO)cc2)c1 | 105 | 90.6 | 106 | 97.9 | 97.2 | 107
16 | CCN(c1cc(-c2ccc(CN3CCOCC3)cc2)cc(C(=O)NCc2c(C)cc(C)[nH]c2=O)c1C)C1CCOCC1 | 92.4 | 80.1 | 96.4 | 87.6 | 89.5 | 82.5
17 | COc1ccc(C2=N[C@@H](c3ccc(Cl)cc3)[C@@H](c3ccc(Cl)cc3)N2C(=O)N2CCNC(=O)C2)c(OC(C)C)c1 [Nutlin-3] | 106 | 97.3 | 109 | 103 | 99.8 | 99.6
18 | COc1ccc(S(=O)(=O)N(C(C)=O)c2ccccc2/C=C/c2cc[n+]([O-])cc2)cc1 | 103 | 12.6 | 99.5 | 13.2 | 88.7 | 11.3
19 | COc1cc(C(=O)N2CCC(N3CCN(C)CC3)CC2)ccc1Nc1ncc2c(n1)N(C)c1ccccc1C(=O)N2C | 104 | 92.2 | 100 | 100 | 105 | 101
20 | CC[C@@H]1C(=O)N(C)c2cnc(Nc3ccc(C(=O)NC4CCN(C)CC4)cc3OC)nc2N1C1CCCC1 | 13.1 | 21 | 16.2 | 23.3 | 14.8 | 20.4

Row | Structure (SMILES) | cell proliferation ([1]; 50 nM) | cell proliferation ([1]; 500 nM) | cell proliferation ([2]; 50 nM) | cell proliferation ([2]; 500 nM) | cell proliferation (U2932 parental; 50 nM) | cell proliferation (U2932 parental; 500 nM)
21 | Nc1nccc2c1ncn2C1C=C(CO)C(O)C1O (centres undefined) [3-Deazaneplanocin A (DZNeP)] | 103 | 86.2 | 102 | 82.1 | 98.1 | 81.5
22 | O=c1c(O)c(-c2ccc(O)c(O)c2)oc2cc(O)cc(O)c12 [Quercetin] | 110 | 119 | 108 | 106 | 101 | 106
23 | Cc1ccc(F)c(NC(=O)Nc2ccc(-c3cccc4[nH]nc(N)c34)cc2)c1 [Linifanib (ABT-869)] | 99.8 | 93.1 | 99 | 95.7 | 90.6 | 107
24 | Oc1nc(-c2ccc(C(F)(F)F)cc2)nc2c1CSCC2 | 90.3 | 108 | 111 | 95.1 | 99.3 | 98.2
25 | Cc1cc(Nc2cc(N3CCN(C)CC3)nc(Sc3ccc(NC(=O)C4CC4)cc3)n2)n[nH]1 [VX-680 (Tozasertib, MK-0457)] | 91.1 | 79.9 | 72.2 | 69 | 64.5 | 57.8
26 | Cc1c(CN2CCN(C(=O)[C@H](C)O)CC2)sc2c(N3CCOCC3)nc(-c3cnc(N)nc3)nc12 | 79.4 | 32 | 82.1 | 40.6 | 85 | 33.4
27 | Clc1ccc(C2(c3ccc(-c4cn[nH]c4)cc3)CCNCC2)cc1 | 88.5 | 48.2 | 94.6 | 73.6 | 93 | 75.5
28 | Cc1cc(NC(=O)c2cccc(NC(=O)/C=C/CN(C)C)c2)ccc1Nc1nccc(-c2cccnc2)n1 | 99.5 | 106 | 108 | 116 | 96.8 | 103
29 | CN(C)Cc1ccc(S(=O)(=O)n2ccc(/C=C/C(=O)NO)c2)cc1 [Resminostat] | 99.1 | 93.8 | 92 | 90.4 | 93.4 | 84.7
30 | CCC[C@H](Nc1nc(-c2ccc(NC(=O)NCC)c(OC)c2)ncc1C)c1cccnc1 [CYT997 (Lexibulin)] | 10.1 | 9.29 | 8 | 12.1 | 10.4 | 14.3
31 | CC(=O)O[C@@]12CO[C@@H]1C[C@H](O)[C@@]1(C)C(=O)[C@H](O)C3=C(C)[C@@H](OC(=O)[C@H](O)[C@@H](NC(=O)OC(C)(C)C)c4ccccc4)C[C@@](O)([C@@H](OC(=O)c4ccccc4)[C@H]21)C3(C)C [Docetaxel] | 8.81 | 11.6 | 5.58 | 6.54 | 9.62 | 9.31
32 | O=S(=O)(O)CCS [Mesna] | 110 | 116 | 101 | 103 | 95.4 | 103
33 | COc1cc(Nc2ncc3c(n2)-c2ccc(Cl)cc2C(c2c(F)cccc2OC)=NC3)ccc1C(=O)O [Alisertib (MLN8237)] | 73.6 | 79.3 | 61.8 | 72.8 | 52.2 | 53.2
34 | CN(C)c1nc(N(C)C)nc(N(C)C)n1 [Altretamine] | 105 | 102 | 106 | 96.6 | 97.7 | 104
35 | O=C(O)C(=O)O.[NH-][C@@H]1CCCC[C@H]1[NH-].[Pt+2] [Oxaliplatin] | 104 | 99 | 105 | 96.6 | 96.8 | 93.2
36 | Cc1cnc(Nc2ccc(N3CCN(C)CC3)cc2)nc1Nc1cccc(S(=O)(=O)NC(C)(C)C)c1 | 95.6 | 70.3 | 90 | 65.2 | 89.4 | 79.5
37 | CO[C@H]1/C=C\C=C(/C)C(=O)NC2=CC(=O)C(NCCN(C)C)=C(C[C@@H](C)C[C@H](OC)[C@H](O)[C@@H](C)/C=C(\C)[C@@H]1OC(N)=O)C2=O [17-DMAG (Alvespimycin) HCl] | 46.7 | 3.06 | 42.3 | 17 | 67 | 3.09
38 | Cc1cnc(-c2ccccc2C(C)C)nc1NCc1ccc(-n2ccnn2)cc1 | 108 | 97.8 | 105 | 108 | 101 | 98.5
39 | Oc1c2ccccc2c2c3c(cccc13)N=N2 | 101 | 113 | 105 | 104 | 103 | 101
